SMILES strings stand for the structures. Calls of active or inactive are those of the source.

For test [1], the system named is Plasmodium falciparum Sir2 (PF13_0152, Sir2A). In words: Plasmodium falciparum Sir2A binding compounds – biochemical, small-molecule microarray, 635 nm fluorescence, primary screen (AID 1098).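 Further: score merges spot fluorescence intensity with its signal-to-noise ratio.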 The following applies: fluorescence 635 nm, higher = more signal.
The nature of test [2]: probe aDKK1 binding to arrayed compounds – biochemical, biotinylated probe, 635/667 nm fluorescence, primary screen (AID 1099).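 Further: score merges 667nm spot fluorescence with signal to noise across triplicate slides.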 Conditions: small-molecule microarray, higher = more signal.
Test [3] in a line: probe aCHRDL2 binding to arrayed compounds – biochemical, biotinylated probe, 635/667 nm fluorescence, primary screen (AID 1100). Conditions: small-molecule microarray, higher = more signal.
A short description of test [4]: change in splice reporter luminescence, either direction, cell-based, HEK293, spliceosome inhibition project, primary screen (AID 1101).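 Further: HEK293 cells carrying a splicing-competent luciferase reporter gene; test concentration not given here.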 The following applies: HEK293 splicing luciferase reporter, 24 h, higher = more signal, called active from +8 up or from −8 down. (In general: A reporter such as luciferase makes a cellular process visible.)
In test [5] the target is Fibroblast growth factor 10 (Homo sapiens) (UniProt O15520). In words: compounds binding fibroblast growth factor 10 – biochemical, small-molecule microarray, 635 nm fluorescence, primary screen (AID 1102). The following applies: FGF10 binding, fluorescence 635 nm, higher = more signal.
Sequence of Fibroblast growth factor 10 (Homo sapiens) (O15520 whole entry, looked up): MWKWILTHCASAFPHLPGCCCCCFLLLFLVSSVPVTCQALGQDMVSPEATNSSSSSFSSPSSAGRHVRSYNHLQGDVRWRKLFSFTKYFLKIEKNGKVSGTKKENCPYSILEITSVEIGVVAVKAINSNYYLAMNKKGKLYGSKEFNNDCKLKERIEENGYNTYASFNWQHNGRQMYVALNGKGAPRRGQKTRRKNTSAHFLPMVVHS
Test [6] deals with glycogen synthase kinase-3 (GSK3A per assay name; protocol says GSK3B). In words: compounds binding glycogen synthase kinase-3 – biochemical, small-molecule microarray, 635 nm fluorescence, GSK3A, primary screen (AID 1103). Further: the record names both GSK3A and GSK3B. The following applies: fluorescence 635 nm, higher = more signal.
The target of test [7] is Epidermal growth factor receptor (Homo sapiens) (UniProt P00533). In words: compounds binding epidermal growth factor receptor – biochemical, small-molecule microarray, 635 nm fluorescence, primary screen (AID 1104).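 Further: score merges 667 nm emission intensity with spot signal to noise over triplicate slides.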 Conditions: EGFR binding, higher = more signal.
Sequence of Epidermal growth factor receptor (Homo sapiens) (P00533 whole entry, looked up): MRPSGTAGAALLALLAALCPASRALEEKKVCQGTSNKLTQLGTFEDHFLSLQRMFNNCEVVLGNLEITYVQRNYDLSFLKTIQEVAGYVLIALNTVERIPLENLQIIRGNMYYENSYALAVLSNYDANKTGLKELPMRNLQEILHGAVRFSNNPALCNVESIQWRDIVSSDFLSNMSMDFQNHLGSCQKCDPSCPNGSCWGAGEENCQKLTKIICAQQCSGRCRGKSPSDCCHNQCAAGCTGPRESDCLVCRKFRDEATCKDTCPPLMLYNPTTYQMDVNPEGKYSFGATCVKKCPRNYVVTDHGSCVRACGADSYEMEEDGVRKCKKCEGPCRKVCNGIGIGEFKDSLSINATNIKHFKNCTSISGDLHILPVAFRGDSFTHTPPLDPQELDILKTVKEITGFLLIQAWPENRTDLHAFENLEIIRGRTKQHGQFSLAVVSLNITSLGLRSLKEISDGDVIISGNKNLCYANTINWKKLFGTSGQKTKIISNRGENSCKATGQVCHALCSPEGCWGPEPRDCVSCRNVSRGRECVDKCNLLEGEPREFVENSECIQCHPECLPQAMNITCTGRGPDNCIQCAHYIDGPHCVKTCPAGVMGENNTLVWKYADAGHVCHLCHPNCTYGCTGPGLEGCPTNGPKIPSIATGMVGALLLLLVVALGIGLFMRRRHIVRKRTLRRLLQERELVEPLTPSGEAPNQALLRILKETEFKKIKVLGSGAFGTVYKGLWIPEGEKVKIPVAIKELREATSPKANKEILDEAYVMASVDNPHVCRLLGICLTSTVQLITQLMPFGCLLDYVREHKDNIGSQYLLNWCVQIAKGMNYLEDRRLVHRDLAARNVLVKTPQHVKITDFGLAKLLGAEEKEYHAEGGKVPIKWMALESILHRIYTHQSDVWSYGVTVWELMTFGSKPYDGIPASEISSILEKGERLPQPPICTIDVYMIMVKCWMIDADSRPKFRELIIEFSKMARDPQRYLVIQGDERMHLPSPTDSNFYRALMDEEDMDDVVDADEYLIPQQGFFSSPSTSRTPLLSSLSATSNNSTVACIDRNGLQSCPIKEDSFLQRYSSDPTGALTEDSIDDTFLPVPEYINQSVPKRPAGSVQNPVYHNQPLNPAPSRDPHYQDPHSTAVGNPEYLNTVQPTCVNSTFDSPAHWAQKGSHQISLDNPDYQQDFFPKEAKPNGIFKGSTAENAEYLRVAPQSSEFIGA
The target of test [8] is Follistatin-related protein 3 (Homo sapiens) (UniProt O95633). In words: compounds binding follistatin-related protein 3 – biochemical, small-molecule microarray, 635 nm fluorescence, primary screen (AID 1105).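 Further: score merges emission near 667 nm and signal to noise per printed spot across three slides.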 Conditions: FSTL3 binding, higher = more signal.
Sequence of Follistatin-related protein 3 (Homo sapiens) (O95633 whole entry, looked up): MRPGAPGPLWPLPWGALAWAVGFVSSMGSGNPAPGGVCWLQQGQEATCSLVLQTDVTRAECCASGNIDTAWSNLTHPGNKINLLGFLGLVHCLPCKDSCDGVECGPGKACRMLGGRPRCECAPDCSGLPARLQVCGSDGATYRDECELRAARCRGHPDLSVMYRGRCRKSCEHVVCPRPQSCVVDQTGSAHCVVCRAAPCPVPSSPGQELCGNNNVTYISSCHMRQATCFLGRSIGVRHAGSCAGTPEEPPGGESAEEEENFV
Test [9] concerns the target Dickkopf-related protein 1 (Homo sapiens) (UniProt O94907). In words: small molecules binding DKK1 protein – biochemical, small-molecule microarray, 635 nm fluorescence scan, primary screen (AID 1106).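 Further: score merges emission near 667 nm with signal to noise over three replicate slides.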 Conditions: higher = more signal.
The test system of test [10] is Inhibin beta A chain (activin A). In words: small molecules binding activin A – biochemical, small-molecule microarray, 635 nm fluorescence scan, primary screen (AID 1107).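 Further: mouse activin A protein probed at 4.33 µg/mL on printed slides; score merges bound-protein fluorescence near 667 nm with spot signal-to-noise.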 Conditions: INHBA, higher = more signal.
Test [11] deals with Human papillomavirus type 1a protein E7 (residues 44-93). In words: small molecules binding HPV E7 44-93 – biochemical, small-molecule microarray, residues 44-93, 635 nm fluorescence, primary screen (AID 1108).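 Further: E7 fragment applied at 1 µg/mL in TBST for 1 h at 4 C; score combines spot fluorescence with its signal to noise ratio.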 Conditions: fluorescence 635 nm, higher = more signal.
Test [12] can be described thus: hepatitis C replication reporter changes, two-sided – Huh7 cells, luciferase reporter, HCV replication inhibitor project, primary screen (AID 1109).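 Further: huh7 hepatoma cells harbouring a luciferase neomycin HCV replicon reporter; luciferase luminescence as measure of HCV replicon replication; test concentration not given here.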 The following applies: Huh7 HCV replicon luciferase reporter, 48 h; higher = more signal.
Test [13] deals with Left-right determination factor 2 (Homo sapiens) (UniProt O00292). In words: small molecules binding LEFTY2 protein – biochemical, small-molecule microarray, 635 nm fluorescence scan, primary screen (AID 1110). The following applies: higher = more signal.
Sequence of Left-right determination factor 2 (Homo sapiens) (O00292 whole entry, looked up): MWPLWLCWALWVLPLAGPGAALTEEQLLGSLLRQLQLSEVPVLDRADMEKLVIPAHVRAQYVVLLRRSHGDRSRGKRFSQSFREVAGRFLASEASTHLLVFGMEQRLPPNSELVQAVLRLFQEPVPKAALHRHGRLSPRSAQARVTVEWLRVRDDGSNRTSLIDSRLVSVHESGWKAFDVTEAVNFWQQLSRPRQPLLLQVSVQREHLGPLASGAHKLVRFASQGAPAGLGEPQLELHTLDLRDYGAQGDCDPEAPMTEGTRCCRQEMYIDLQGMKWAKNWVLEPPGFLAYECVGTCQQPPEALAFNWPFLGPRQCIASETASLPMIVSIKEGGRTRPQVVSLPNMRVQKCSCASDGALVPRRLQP
The target of test [14] is Calmodulin-1 (Homo sapiens) (UniProt P0DP23). In words: small molecules binding calmodulin-1 with EGTA – biochemical, small-molecule microarray, Cy5-labelled CALM1, profiling panel (AID 1111).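 Further: labelled calmodulin applied in Tris saline Tween buffer holding calcium plus EGTA and DTT.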 Conditions: Cy5-CALM1 binding fluorescence, higher = more signal.
Test [15] has the same target. In words: small molecules binding Ca-loaded calmodulin-1 – biochemical, small-molecule microarray, Cy5-labelled CALM1, plus calcium, artefact control for SMM control-protein annotation, profiling panel (AID 1112).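 Further: score merges spot fluorescence with signal to noise from triplicate slides.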 The following applies: Cy5-CALM1 binding fluorescence, higher = more signal.
Test [16] can be described thus: probe aWnt5a binding to arrayed compounds – biochemical, biotinylated probe, 635/667 nm fluorescence, primary screen (AID 1113).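 Further: score merges 667 nm fluorescence intensity with signal-to-noise per printed feature.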 Conditions: small-molecule microarray, higher = more signal.
A short description of test [17]: probe aShh binding to arrayed compounds – biochemical, biotinylated probe, 635/667 nm fluorescence, primary screen (AID 1114).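 Further: probe is biotin-labelled aShh protein from a stem cell growth factor screen; measures binding of labelled protein to compounds printed on the slide; score merges feature fluorescence at 667 nm with signal-to-noise.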 The following applies: small-molecule microarray, higher = more signal.
Test [18] can be described thus: probe aNog binding to arrayed compounds – biochemical, biotinylated probe, 635/667 nm fluorescence, primary screen (AID 1115).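 Further: probe is biotinylated aNog protein used at 0.15 µg/mL for 1 h at 4 C; z-score combines 667 nm fluorescence of each spot with its signal to noise.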 The following applies: small-molecule microarray, higher = more signal.
The target in test [19] is Torsin-1A-interacting protein 1 (Homo sapiens) (UniProt Q5JTV8). In words: compound microarray binding of lysate hLAP1 – cell lysate, small-molecule microarray, COS7 lysate, 635/667 nm fluorescence, primary screen (AID 1116). The following applies: 635 nm fluorescence, higher = more signal.
Sequence of Torsin-1A-interacting protein 1 (Homo sapiens) (Q5JTV8 whole entry, looked up): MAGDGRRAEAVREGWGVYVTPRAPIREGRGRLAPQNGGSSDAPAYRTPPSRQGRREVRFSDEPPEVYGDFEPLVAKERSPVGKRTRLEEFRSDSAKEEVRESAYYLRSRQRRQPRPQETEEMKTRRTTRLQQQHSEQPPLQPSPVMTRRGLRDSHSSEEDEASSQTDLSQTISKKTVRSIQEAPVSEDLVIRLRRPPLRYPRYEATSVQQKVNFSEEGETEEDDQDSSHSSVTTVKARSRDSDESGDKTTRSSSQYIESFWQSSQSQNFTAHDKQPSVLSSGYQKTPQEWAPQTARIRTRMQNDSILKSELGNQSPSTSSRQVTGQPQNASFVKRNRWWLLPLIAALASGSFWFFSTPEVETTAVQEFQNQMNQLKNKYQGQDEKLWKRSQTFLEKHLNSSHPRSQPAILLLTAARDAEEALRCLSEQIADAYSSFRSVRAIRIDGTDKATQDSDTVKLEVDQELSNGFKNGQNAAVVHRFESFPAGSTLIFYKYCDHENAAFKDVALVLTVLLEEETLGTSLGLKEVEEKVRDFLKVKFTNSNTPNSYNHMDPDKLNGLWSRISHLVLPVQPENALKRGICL
Test [20] has as its target Alpha-bungarotoxin (Bungarus multicinctus) (UniProt P60615). In words: compounds binding labelled alpha-BTX control protein – biochemical, small-molecule microarray, Alexa647 label, 635/667 nm fluorescence, artefact control for SMM control protein annotation, profiling panel (AID 1117). Conditions: alpha-BTX-A647 binding fluorescence, higher = more signal.

Sequence of Dickkopf-related protein 1 (Homo sapiens) (O94907 whole entry, looked up): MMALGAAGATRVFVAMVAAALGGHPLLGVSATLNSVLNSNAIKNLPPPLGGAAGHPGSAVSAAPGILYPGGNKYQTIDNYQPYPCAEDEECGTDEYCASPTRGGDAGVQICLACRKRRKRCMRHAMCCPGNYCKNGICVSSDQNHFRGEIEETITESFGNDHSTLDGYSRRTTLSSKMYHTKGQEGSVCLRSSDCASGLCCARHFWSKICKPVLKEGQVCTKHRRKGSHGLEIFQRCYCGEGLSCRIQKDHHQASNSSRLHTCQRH
Sequence of Alpha-bungarotoxin (Bungarus multicinctus) (P60615 whole entry, looked up): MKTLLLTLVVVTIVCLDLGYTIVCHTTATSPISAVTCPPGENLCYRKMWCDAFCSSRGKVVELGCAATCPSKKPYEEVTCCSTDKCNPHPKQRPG

As to `COc1cccc(/C=C(\C#N)C(=O)Nc2c(C)n(C)n(-c3ccccc3)c2=O)c1`, the composite z-score in [1] is 0.129; in [2], -0.0045; in [3] it was 0.0654; in test [5] it was 0.179; in [6] it was 0.497; in test [7], 0.413. In addition, the composite z-score is 0.447 in test [8]; 0.0952 in [9]; 0.141 in [10]; 1.11 in test [11]; 0.303 in [13]; 1.27 in test [14]. Moreover, the composite z-score in test [15] is 0.0209; in test [16] it was -0.0894; in [17] it was -0.223; in test [18], -0.0899; in test [19], 0.569; in test [20], 1.19. In addition, the values for the z-score in [4] and in [12] were -0.238 (inactive) and -0.479, respectively.

As to `O=C1C2C=CC(C(O)c3cc(C(F)(F)F)cc(C(F)(F)F)c3)N(Nc3ccccc3F)C2C(=O)N1c1ccccc1` (stereo not given), the composite z-score in test [1] was 0.99; in test [2], 1.09; in test [3] it was 1.03; in [5] it was 0.223; in test [6], 0.708; in test [7], -0.855. Further, the composite z-score in [8] is -0.19; in test [9] it was -0.795; in [10], 0.37; in [11], 0.962; in test [13], -0.327; in [14] it was 0.896. In addition, the composite z-score in [15] is 0.681; in test [16], -0.043; in [17] it was 0.957; in [18], 1.97; in test [19], 0.985; in test [20], 0.383. The figures for the z-score in test [4] and in test [12] were 0.537 (inactive) and -2.74, respectively.

Turning to `O=C1C2C=CC(C(O)c3ccc4c(c3)OCO4)N(Nc3ccccc3)C2C(=O)N1c1ccccc1` (stereo not given), the composite z-score was 1.41 in test [1]; 0.45 in test [2]; 1.09 in test [3]; 0.781 in test [5]; -0.157 in test [6]; -0.0637 in [7]. Also, the composite z-score was 0.71 in test [8]; -0.541 in test [9]; 0.477 in [10]; 1.36 in test [11]; -0.127 in test [13]; 1.36 in test [14]. The composite z-score was 0.174 in test [15]; -0.0286 in test [16]; -0.0904 in test [17]; 1.69 in test [18]; 0.722 in [19]; 1.05 in test [20]. In addition, the z-score was 0.243 (inactive) in test [4] and -0.631 in test [12].

On to `C=CCN1C(=O)[C@]2(O[C@H](CCO)[C@@H]([Si](C)(C)c3ccc(OC)cc3)[C@@H]2C)c2cc(NC(=O)c3ccc(OC)cc3)ccc21`, for which the composite z-score in test [1] is 0.527; in [2] it was -0.19; in [3] it was -0.525; in test [5] it was 0.468; in test [6], 0.448; in [7] it was 0.484. In addition, the composite z-score in test [8] stood at 1.23; in [9], 0.682; in [10] it was 0.982; in test [11], 1.12; in test [13], 0.391; in test [14], 0.0503. The composite z-score in test [15] is 0.631; in [16], -0.102; in test [17], -0.0553; in test [18], -0.0184; in [19], 0.336; in test [20], 0.732. Also, the z-score is -2.1 (inactive) in [4] and -5.1 in test [12].

In the case of `COc1cc(NN2C(C(O)c3ccc(I)cc3)C=CC3C(=O)N(c4ccccc4)C(=O)C32)cc(OC)c1OC` (stereo not given), the composite z-score in [1] amounted to 0.913; in test [2], 0.763; in test [3], 1.04; in test [5] it was 1.17; in test [6], 1.29; in [7], 0.266. Also, the composite z-score in [8] was 1.3; in test [9], -0.305; in test [10] it was 0.946; in test [11] it was 1.46; in test [13], 0.391; in [14], 1.85. The composite z-score in test [15] was determined as 0.663; in test [16] it was 0.136; in test [17], 0.213; in [18], 1.23; in test [19] it was 1.64; in test [20] it was 1.68. The z-score is -0.329 (inactive) in test [4] and -0.573 in test [12].

In the case of `C=CCNC(=O)[C@H]1[C@@H]2C(=O)O[C@@H](c3ccccc3)[C@@H](c3ccccc3)N2[C@@H](c2ccc(OCCO)cc2)[C@]12C(=O)Nc1ccc(C#CCNC(N)=O)cc12`, the composite z-score in [1] was 1.2; in [2] it was 0.867; in test [3], 1.05; in test [5], 1.13; in [6], 0.332; in [7], -0.471. For the same molecule, the composite z-score was 0.65 in [8]; 0.0352 in test [9]; 0.624 in [10]; 0.0863 in test [11]; 0.192 in test [13]; 1.41 in [14]. The composite z-score in test [15] was 1.15; in test [16], -0.0009; in test [17], 0.163; in [18], 0.85; in test [19], 0.311; in test [20] it was 2.07. For the same molecule, the z-score is -0.595 (inactive) in [4] and -0.587 in [12].
